Data: PubChem BioAssay
Values joined by “and” are separate entries in the source; they are usually repeats but may differ in a detail not shown here. Equal values may be shown once. Inconclusive results are not listed. For some of these results: Entries with a potency or affinity are not part of this list. Active and inactive are the calls of the source.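 Rule for the calls, unless noted: active = compounds whose cell count with miR-34 switched on is under 0.7 times the count with it off; inactive = the rest.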

Columns and labels:
[1] = tested on: Aerobactin synthetase IucA (Klebsiella pneumoniae); test: IucA aerobactin synthetase inhibitors, biochemical, Tocris library, absorbance (AID 1345561; call rule not given here;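 note: 100% = enzyme without compound and 0% = no enzyme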); settings: purified IucA enzyme assay, absorbance (OD) read-out; stronger effect = lower value;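 tested at 8 µM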
[2] = growth inhibition of DIPG glioma cells, dose response, cell-based, SU-DIPG-XVII, MIPE5.0, CellTiter-Glo, qHTS (AID 1347060; cut-off not given, nearly all actives have AC50 up to about 26 µM;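 for AC50: cells exposed to compound for 48 hours before viability readout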); settings: SU-DIPG-XVII viability, CellTiter-Glo ATP luminescence
[3] = growth inhibition of DIPG glioma cells, dose response, cell-based, SU-DIPG-XIII, MIPE4.0, CellTiter-Glo, qHTS (AID 1347061; cut-off not given, nearly all actives have AC50 up to about 37 µM;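 note: cells exposed to compound for 48 hours before readout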); settings: SU-DIPG-XIII viability, CellTiter-Glo ATP luminescence
[4] = growth inhibition of DIPG glioma cells, dose response, cell-based, SU-DIPG-IV, MIPE4.0, CellTiter-Glo, qHTS (AID 1347063; cut-off not given, nearly all actives have AC50 up to about 30 µM;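 note: compound exposure lasted 48 hours before the viability readout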); settings: SU-DIPG-IV viability, CellTiter-Glo ATP luminescence
[5] = growth inhibition of DIPG glioma cells, dose response, cell-based, SU-DIPG-XIII, MIPE5.0, CellTiter-Glo, qHTS (AID 1347064; cut-off not given, nearly all actives have AC50 up to about 23 µM;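 for AC50: cells exposed to compound for 48 hours before the viability read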); settings: SU-DIPG-XIII viability, CellTiter-Glo ATP luminescence
[6] = viability loss in pontine glioma line – cell-based, SU-DIPG-XXV, MIPE5.0, CellTiter-Glo, qHTS, dose response (AID 1347065; cut-off not given, nearly all actives have AC50 up to about 26 µM;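 note: cells exposed to compound for 48 hours before ATP readout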); settings: CellTiter-Glo ATP luminescence
[7] = SU-DIPG-VI glioma cell viability, MIPE4.0 library, CellTiter-Glo luminescence, qHTS (AID 1347066; cut-off not given, nearly all actives have AC50 up to about 30 µM;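 note: cells exposed to compound for 48 hours before readout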); settings: CellTiter-Glo ATP luminescence
[8] = SU-DIPG-XXV glioma cell viability, MIPE5.0 library, qHTS (AID 1347068; cut-off not given, nearly all actives have IC50 up to about 30 µM;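 for IC50: cells exposed to compound for 48 hours before viability readout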)
[9] = sensitizers of A549 cells to miR-34 induction, primary screen, imaging, A549 dox-inducible miR-34, nuclei and caspase counts (AID 1347080); settings: A549 miR-34 inducible, Hoechst nuclei count, 48 h
[10] = survival rescue of mitochondrial mutant cells in low glucose, primary screen, MELAS cybrids, Rieske KO mouse fibroblasts, CellTiter-Glo (AID 1508586;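 active = mean z-score across replicates of 1.96 or higher in either the MELAS or the Rieske mutant cell line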;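 note: z relative to plate mean and SD of compound and empty wells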)
[11] = viability rescue of complex I mutant cybrids, primary screen, cell-based, galactose medium, ATP luminescence (AID 1645843;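 active = z-score of at least 1.8 in each of two replicates, scored against plate mean and spread of sample wells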;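 note: positive z means more ATP and so rescue of galactose-driven cybrid death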); settings: complex I mutant cybrid cells, 72 h, stronger effect = higher value
[12] = growth inhibition of DIPG glioma cells, dose response, cell-based, JHH-DIPG-1, MIPE4.0, CellTiter-Glo, qHTS (AID 1347062; cut-off not given, nearly all actives have AC50 up to about 27 µM); settings: JHH-DIPG-1 viability, CellTiter-Glo ATP luminescence
[13] = JHH-DIPG-1 glioma cell viability, MIPE5.0 library, CellTiter-Glo luminescence, qHTS (AID 1347067; cut-off not given, nearly all actives have AC50 up to about 26 µM;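 note: cells exposed to compound for 48 hours before readout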); settings: JHH-DIPG-1 glioma viability, CellTiter-Glo ATP luminescence
[14] = inhibitors of Cryptococcus chitosan production, flow cytometry, Cibacron Brilliant Red staining (AID 1347148; call rule not given here;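 note: compound exposure lasted three days at 37 degrees C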); settings: Cryptococcus neoformans chitosan, stronger effect = lower value; at 10 µM unless noted
[15] = target: ATP-dependent translocase ABCB1 (Homo sapiens) (UniProt P08183); test: MDR1 (ABCB1) efflux transporter inhibition, cell-based (AID 377; in the data active = fluorescence slope change above about 50%); settings: MDR1-expressing cells, fluorescent substrate accumulation slope; stronger effect = higher value; concentration not given here
Chain of ATP-dependent translocase ABCB1 (Homo sapiens) (P08183 whole entry, looked up): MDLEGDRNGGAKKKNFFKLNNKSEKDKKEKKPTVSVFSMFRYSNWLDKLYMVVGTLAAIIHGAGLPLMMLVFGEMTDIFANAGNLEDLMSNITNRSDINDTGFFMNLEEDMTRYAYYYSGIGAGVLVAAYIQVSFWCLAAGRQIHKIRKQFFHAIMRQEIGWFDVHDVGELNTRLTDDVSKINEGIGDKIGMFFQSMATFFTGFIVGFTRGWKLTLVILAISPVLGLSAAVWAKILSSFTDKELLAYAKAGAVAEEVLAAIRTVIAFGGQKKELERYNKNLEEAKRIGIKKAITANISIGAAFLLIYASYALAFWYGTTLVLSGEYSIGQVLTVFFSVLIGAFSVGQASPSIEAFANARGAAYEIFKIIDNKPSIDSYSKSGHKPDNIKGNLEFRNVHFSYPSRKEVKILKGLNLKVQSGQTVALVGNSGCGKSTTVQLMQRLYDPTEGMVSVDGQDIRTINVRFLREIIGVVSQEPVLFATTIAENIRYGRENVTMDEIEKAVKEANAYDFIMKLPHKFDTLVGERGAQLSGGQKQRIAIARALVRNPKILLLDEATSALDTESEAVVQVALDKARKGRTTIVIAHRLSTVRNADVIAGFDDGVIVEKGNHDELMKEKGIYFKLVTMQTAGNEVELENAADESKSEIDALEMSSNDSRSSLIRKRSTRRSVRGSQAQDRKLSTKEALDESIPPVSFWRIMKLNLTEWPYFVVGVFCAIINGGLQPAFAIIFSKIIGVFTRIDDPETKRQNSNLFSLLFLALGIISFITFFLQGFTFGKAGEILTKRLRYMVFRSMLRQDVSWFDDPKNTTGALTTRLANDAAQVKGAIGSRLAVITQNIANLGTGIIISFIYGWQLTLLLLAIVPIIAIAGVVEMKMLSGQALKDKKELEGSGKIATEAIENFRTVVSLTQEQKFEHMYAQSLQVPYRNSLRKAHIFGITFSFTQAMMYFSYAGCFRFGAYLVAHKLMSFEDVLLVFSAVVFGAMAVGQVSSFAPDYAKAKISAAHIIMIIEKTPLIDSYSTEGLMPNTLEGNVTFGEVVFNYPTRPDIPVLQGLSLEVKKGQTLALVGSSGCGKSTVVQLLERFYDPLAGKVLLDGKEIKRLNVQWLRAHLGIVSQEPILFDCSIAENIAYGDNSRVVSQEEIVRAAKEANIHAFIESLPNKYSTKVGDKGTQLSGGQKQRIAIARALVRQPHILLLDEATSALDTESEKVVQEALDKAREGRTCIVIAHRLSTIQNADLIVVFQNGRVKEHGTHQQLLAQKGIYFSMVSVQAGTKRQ

[16] = polyglutamine-triggered caspase-3 activation inhibitors, cell-based (AID 1583); settings: polyglutamine-induced caspase-3 activation, cell assay; stronger effect = higher value;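 tested at 10 µM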
[17] = suppressors of polyQ aggregation in yeast, 75Q-TubU reporter (AID 1593); settings: Yeast 75Q polyglutamine aggregation reporter
[18] = rescue of polyQ-huntingtin neuronal dysfunction in worms, whole organism, C. elegans mechanosensory neurons, N-terminal huntingtin (AID 1599); settings: touch response, stronger effect = higher value
[19] = inhibitors of mitochondrial cytochrome c release, biochemical, purified mitochondria (AID 1603); settings: stronger effect = lower value;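 note: mouse liver mitochondria challenged with calcium chloride; signal normalized to the plate average as 100%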
[20] = inhibitors of polyQ protein aggregation (AID 1604); settings: polyglutamine-induced protein aggregation inhibition assay; stronger effect = higher value; tested at 2.5 µM
[21] = enhancers of glutamate uptake in motor neurons, MN-1 cell line (AID 1612); settings: MN-1 motor neuron cells, stronger effect = higher value;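 note: tested at 1 µM final; 0% = mean of DMSO vehicle wells on each plate; positive means more glutamate uptake than control and negative means less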
[22] = reducers of polyQ inclusions in PC12 cells, cell-based, NGF-treated PC12, GFPQ80 (AID 1614); settings: PC12 NGF-treated GFP-polyQ80 inclusion reduction;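 note: lower means fewer inclusions and 0 means no inclusions at all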
[23] = suppressors of polyglutamine aggregation in yeast, 75Q-TubH (AID 1616); settings: S. cerevisiae 75Q-TubH polyglutamine aggregation suppression; stronger effect = higher value
[24] = circadian clock period modulators, cell-based, LOPAC library, luminescence reporter (AID 2774; call rule not given here;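 note: values are relative to mean of DMSO wells on each plate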); settings: circadian reporter cells, at 7 µM, actives lie on both sides
[25] = hESC survival regulators, cell-based (AID 493140; call rule not given here;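 note: cells exposed to compounds for four days before counting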); settings: human embryonic stem cell survival screen; stronger effect = higher value
[26] = liver-stage malaria parasite growth inhibition, primary screen, cell-based, HepG2, luciferase luminescence, HepG2 viability (AID 624349; in the data active = parasite load remaining mostly below about 12%, no sharp cut-off; inactive = mostly above about 10%;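 note: 100% = mean of DMSO negative control wells on the same plate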); settings: P. berghei liver stage in HepG2, luciferase luminescence, concentration not given here; parasite load remaining: stronger effect = lower value; viability: measured here: HepG2 viability without parasites
[27] = target: Mitogen-activated protein kinase 7 (Homo sapiens) (UniProt Q13164); test: ERK5 transactivation activators in reporter cells, primary screen, cell-based, HTS (AID 1508626;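 active = luciferase signal above three times the same-plate solvent-only control wells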;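 note: luciferase driven by Gal4-ERK5 fusion binding five Gal4 sites before minimal TATA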); settings: HeLa Gal4-ERK5 transactivation, 18 h, at 5 µM, stronger effect = higher value
Chain of Mitogen-activated protein kinase 7 (Homo sapiens) (Q13164 whole entry, looked up, the tested form may be a part): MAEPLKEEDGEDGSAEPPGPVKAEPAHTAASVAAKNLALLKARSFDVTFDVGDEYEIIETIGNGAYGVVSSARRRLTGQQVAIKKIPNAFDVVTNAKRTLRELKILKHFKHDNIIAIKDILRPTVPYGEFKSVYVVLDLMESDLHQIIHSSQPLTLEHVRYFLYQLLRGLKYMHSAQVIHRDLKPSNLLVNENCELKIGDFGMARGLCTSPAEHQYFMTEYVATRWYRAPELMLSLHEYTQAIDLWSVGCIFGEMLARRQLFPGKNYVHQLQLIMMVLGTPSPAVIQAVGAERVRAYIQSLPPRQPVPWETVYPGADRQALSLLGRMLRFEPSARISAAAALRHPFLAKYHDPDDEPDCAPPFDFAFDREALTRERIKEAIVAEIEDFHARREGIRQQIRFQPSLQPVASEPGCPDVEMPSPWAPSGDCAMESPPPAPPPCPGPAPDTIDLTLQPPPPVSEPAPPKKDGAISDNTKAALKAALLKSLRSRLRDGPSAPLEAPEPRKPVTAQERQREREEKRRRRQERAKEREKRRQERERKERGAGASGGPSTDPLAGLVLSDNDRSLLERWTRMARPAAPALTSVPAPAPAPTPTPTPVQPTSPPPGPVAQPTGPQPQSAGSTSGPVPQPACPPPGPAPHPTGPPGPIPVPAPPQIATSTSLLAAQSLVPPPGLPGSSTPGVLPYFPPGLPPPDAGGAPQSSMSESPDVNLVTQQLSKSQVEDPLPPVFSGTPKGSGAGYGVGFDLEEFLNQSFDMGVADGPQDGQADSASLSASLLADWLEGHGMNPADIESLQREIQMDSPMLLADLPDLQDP

[28] = stronger effect = lower value, cell number ratio, induced over uninduced
[29] = measured here: relative caspase fold change +Dox/-Dox
[30] = measured here: total cells with miR-34 induction, stronger effect = lower value
[31] = measured here: total cells without miR-34 induction
[32] = MELAS cybrid survival, CellTiter-Glo 48 h, stronger effect = higher value
[33] = Rieske KO mouse fibroblast survival, CellTiter-Glo 72 h

SMILES: Cc1cc(SCc2sc(-c3ccc(C(F)(F)F)c(F)c3)nc2C)ccc1OCC(=O)O
- remaining activity [1]: 88.1% (inactive)
- outcome [2]: inactive
- outcome [3]: inactive
- outcome [4]: inactive
- outcome [5]: inactive
- outcome [6]: inactive
- outcome [7]: inactive
- outcome [8]: inactive
- fold change [9, 28]: 0.896 (inactive) and 0.953 (inactive) and 0.869 (inactive)
- fold change [9, 29]: 0.54 and 0.363 and 1.57
- cell count [9, 30]: 5150 and 8510 and 7240
- cell count [9, 31]: 5740 and 8930 and 8330
- z-score [10, 32]: -0.492 (inactive)
- z-score [10, 33]: -2.16
- z-score [11]: 1.59 (inactive)

SMILES: C[C@H]1CCC/C=C/C2C[C@H](O)C[C@H]2[C@H](O)/C=C/C(=O)O1 (stereo not given in full)
- remaining activity [1]: 129% (inactive)
- AC50 [2]: 0.0661 µM (active)
- outcome [3]: inactive
- outcome [12]: inactive
- outcome [4]: inactive
- AC50 [5]: 0.235 µM (active)
- AC50 [6]: 0.263 µM (active)
- outcome [7]: inactive
- AC50 [13]: 0.235 µM (active)
- IC50 [8]: 0.209 µM (active)
- fold change ([9]; stronger effect = lower value): 1.05 (inactive) and 1.09 (inactive)
- fold change [9, 29]: 1.17 and 1.67
- cell count [9, 30]: 2000 and 1470
- cell count [9, 31]: 1910 and 1340
- fold fluorescence [14]: 10.7 [at 178.3 µM] (inactive)
- z-score [11]: -0.56 (inactive)

SMILES: CN1CCc2cc3c(cc2[C@H]1[C@@H]1OC(=O)c2c1ccc1c2OCO1)OCO3
- fluorescence slope change [15]: 0.5% (inactive)
- inhibition [16]: -6.49%
- score [17]: 1.32
- rescue above control [18]: 3.46
- cytochrome c release ratio [19]: 0.82
- inhibition of aggregation [20]: 59.1%
- glutamate uptake change [21]: 4.35%
- inclusion score [22]: 1.5
- aggregation suppression score [23]: 0.931
- period change [24]: 0.03 h (inactive)
- survival [25]: 5.92 (inactive)
- parasite load remaining [26]: 65% (inactive) and 87.6% (inactive)
- viability [26]: 109% and 77.4%
- remaining activity [1]: 114% (inactive)
- fold change ([9]; stronger effect = lower value): 0.865 (inactive) and 0.821 (inactive) and 0.983 (inactive)
- fold change [9, 29]: 1.2 and 0.761 and 1.26
- cell count [9, 30]: 9130 and 8360 and 9120
- cell count [9, 31]: 10600 and 10200 and 9280
- z-score [10, 32]: -0.206 (inactive)
- z-score [10, 33]: -0.158
- luciferase signal [27]: 44 AU (inactive)
- z-score [11]: 0.335 (inactive)

SMILES: COc1ccc(C(=O)c2c(C)n(CCN3CCOCC3)c3cc(I)ccc23)cc1
- remaining activity [1]: 93.9% (inactive)
- AC50 [4]: 20.9 µM (active)
- AC50 [5]: 23.5 µM (active)
- AC50 [6]: 16.6 µM (active)
- AC50 [7]: 23.5 µM (active)
- AC50 [13]: 23.5 µM (active)
- fold change ([9]; stronger effect = lower value): 1.09 (inactive)
- fold change [9, 29]: 0.642
- cell count [9, 30]: 2860
- cell count [9, 31]: 2630
- z-score [11]: -0.38 (inactive)

SMILES: CCc1cccc(CC)c1NC1=NCCN1
- remaining activity [1]: 115% (inactive)
- fold change [9, 28]: 0.952 (inactive)
- fold change [9, 29]: 1.79
- cell count [9, 30]: 8430
- cell count [9, 31]: 8850
- z-score [11]: -0.02 (inactive)
